15-hLO inh – blocks human 15-lipoxygenase activity; P16050; purified 15hLO-1, xylenol orange hydroperoxide absorbance; Potency, µM (top dose mostly 57.1 µM), for inactives: at the highest dose activity change, negative = inhibition, hits mostly inhibitors; 74,000 tested, 1.4% active; AID 887; note: potency is the fitted concentration of half-maximal effect; % is set by controls: 0 for no effect and ±100 for the full control effect; nearly all actives have a fitted effect of over 55% in size
Target sequence (P16050 whole entry, looked up): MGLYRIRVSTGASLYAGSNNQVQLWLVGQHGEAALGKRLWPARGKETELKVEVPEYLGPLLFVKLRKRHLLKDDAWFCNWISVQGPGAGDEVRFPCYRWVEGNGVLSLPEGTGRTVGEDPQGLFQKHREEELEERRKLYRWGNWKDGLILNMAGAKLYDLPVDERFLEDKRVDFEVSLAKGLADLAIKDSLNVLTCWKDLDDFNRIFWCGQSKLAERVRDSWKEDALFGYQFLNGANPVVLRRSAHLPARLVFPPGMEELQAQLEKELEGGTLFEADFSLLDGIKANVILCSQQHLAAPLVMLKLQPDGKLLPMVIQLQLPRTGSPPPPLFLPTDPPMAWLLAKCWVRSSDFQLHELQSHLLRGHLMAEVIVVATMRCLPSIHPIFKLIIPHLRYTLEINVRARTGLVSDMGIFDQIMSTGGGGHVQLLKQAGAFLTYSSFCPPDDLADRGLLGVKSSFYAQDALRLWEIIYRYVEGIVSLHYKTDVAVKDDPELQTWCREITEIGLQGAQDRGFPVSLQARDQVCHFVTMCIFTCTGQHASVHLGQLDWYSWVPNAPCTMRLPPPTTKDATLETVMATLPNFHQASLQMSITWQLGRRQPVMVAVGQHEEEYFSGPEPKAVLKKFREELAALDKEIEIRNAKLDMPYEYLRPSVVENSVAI
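Inhibition is scored from a chromogenic endpoint. After 15 min enzyme-compound contact, arachidonic acid (50 uM final) reacts 6 min with 40 nM 15hLO-1 at room temperature, then Fe-XO reagent is added for 30 min and absorbance ratio recorded.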
TsaE inh – inhibitors of E. coli YjeE (TsaE); purified YjeE enzyme, qHTS inhibition assay; Potency, µM; 71,000 tested, 0.05% active
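Fluorescence polarization of a BODIPY Texas Red–ADP probe (2 uM) bound to purified YjeE (10 uM) was read after 15 min room-temperature incubation with compounds. Loss of polarization marks inhibitors; ADP serves as titrated control.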
Tau filament bind – binders of human tau filaments; P10636; recombinant tau filaments, thioflavin S fluorescence, 15 h; filaments grown with octadecylsulfate alongside compound; Potency, µM (series often up to 57.1 µM), without a hit: at the top dose activity change, negative = inhibition; 71,000 tested, 2% active;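 note: potency is the fitted concentration of half-maximal effect; % is set by controls: 0 for no effect and ±100 for the full control effect; actives lower thioflavin S fluorescence by blocking filaments or displacing dye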
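ThS-based fibril read: tau 1 uM final, inducer ODS 30 uM final, 37 C for 15 h, ex 450/em 510 nm.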
Hsp90 Hop PPI – changes Hsp90-Hop TPR2A binding signal, up or down. AlphaScreen TPR2A-His6 binding biotin-Hsp90 C-terminal peptide. Potency, µM (doses to about 57 µM), inactives show at the highest dose activity change, negative = inhibition. 71,000 tested, 0.44% active. AID 595; active = well fitted curve in either direction with a large enough effect; inconclusive = small, poorly fitted or top-dose-only effect, or another doubt; note: potency is the fitted concentration of half-maximal effect; % is set by controls: 0 for no effect and ±100 for the full control effect
DNA Pol III inh – inhibitors of bacterial DNA polymerase III holoenzyme; reconstituted DNA polymerase III holoenzyme replication, biochemical; Potency, µM (titrated, usually from 57.1 µM), for the others: at the highest dose activity change, negative = inhibition; 71,000 tested, 0.25% active; AID 603; note: potency is the fitted concentration of half-maximal effect; % is set by controls: 0 for no effect and ±100 for the full control effect
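Reconstituted *E. coli* holoenzyme (0.35 nM Pol III, 1 nM beta, 154 nM SSB, 2 nM primase) was preincubated with compound for 15 min at RT. Synthesis on 1.4 nM ssM13Gori ran 35 min, then was stopped with PicoGreen/EDTA and read as dsDNA fluorescence.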
Tau ThS bind – displaces Thioflavin S from human tau filaments. Potency, µM. 60 tested, 40% active. shares compounds with Tau filament bind. recombinant tau filaments, Thioflavin S fluorescence displacement; calls by dose curve
aSyn ThS displ – alpha-synuclein fibril binding by ThS displacement; shares compounds with Tau filament bind; recombinant alpha-synuclein fibrils, ThS fluorescence displacement; Potency, µM; 60 tested, 40% active; calls by dose curve
Abeta ThS bind – compounds binding human beta amyloid fibrils, displacing Thioflavin S; shares compounds with Tau filament bind; Abeta1-42 fibrillization, thioflavin S fluorescence, overnight 37 C; Potency, µM; 60 tested, 50% active; calls by dose curve
Active calls of the source: *; i = inactive; ? = inconclusive; / = not tested or not shown; [ ] = dose if it differs, or a comment. In the library only some 3.3% were active in any assay of this set; here they are far more common. Unless noted, calls come from the whole dose curve; as a rule, active = well fitted curve in the direction sought with a large enough effect; inconclusive = small, poorly fitted or top-dose-only effect, or another doubt; inactive = no such curve, though single readings can be large; an effect the other way counts as inactive or inconclusive.

SMILES	15-hLO inh	TsaE inh	Tau filament bind	Hsp90 Hop PPI	DNA Pol III inh	Tau ThS bind	aSyn ThS displ	Abeta ThS bind
O=C(O)[C@@H]1CCCN1Cc1c[nH]c2ccccc12	-2%[11.4 µM]	i	5%[11.4 µM]	1%[11 µM]	-2%[11.4 µM]	/	/	/
Cc1ccc(-c2n[nH]c(=O)c3ccccc23)cc1N	-2%	i	-3%	-4%	-5%	/	/	/
CC/C=C\CC[C@H](OC(=O)c1ccc(Br)cc1)C1=CCCCC1=O	-5%[11.4 µM]	/	/	/	/	/	/	/
CC1(C)CCC[C@@]2(C)[C@@H]1CC[C@]1(C)OC(=O)C[C@@H]21	/	i	-15%	?	-2%	/	/	/
CCOC(=O)C1CCN(S(=O)(=O)c2cccc3nonc23)CC1	-20%	i	-11%	-1%	2%	i	i	i
COc1ccc2[nH]cc(CCNc3ccnc(-c4cccc(C#N)c4)n3)c2c1	8%	i	-22%	-17%	-3%	/	/	/
CN(C)c1ccc(/C=C2/C(=O)Nc3ccccc32)cc1	-9%	i	1µM*	?	-8%	0.99µM*	1.4µM*	0.67µM*
